Several values for one entry are separate records, joined by “and”; a condition that tells them apart may be missing. Identical values can stand only once. This is part of a sample that, as a whole, favours compounds with a hit. Of some 79,000 tested, about 15% had one in any assay. A number with no mark means an inactive call. Activity calls are given as the source filed them. No stated cut-off is given here; in the data, active means growth inhibition above about 70%; inactive means the rest.

Here are results for 20 compounds from PubChem BioAssay (NCI).

Test [1] in a line: NCI Yeast Anticancer Drug Screen. Data for the rad50 strain (AID 155).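 Further: 0% = growth of vehicle-only cultures of the same strain.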 The conditions noted are these: S. cerevisiae rad50 strain growth inhibition; at 50.0 µM; active compounds read high. In outline:
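Vehicle-treated cultures provide the reference for the growth inhibition reported for compound-exposed, repair-deficient yeast.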

Test [2] can be described thus: NCI Yeast Anticancer Drug Screen. Data for the mec2-1 strain (AID 157). The conditions noted are these: S. cerevisiae mec2-1 strain, at 50.0 µM, active compounds read high. The method, boiled down:
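Each compound was tested on mec2-1 yeast, a strain altered in DNA damage repair or cell cycle control. Growth inhibition is reported relative to vehicle.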

Test [3] can be described thus: NCI Yeast Anticancer Drug Screen. Data for the sgs1 mgt1 strain (AID 161).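 Further: 0% = growth of cultures given vehicle only.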 The conditions noted are these: S. cerevisiae sgs1 mgt1 strain, at 50.0 µM, active compounds read high. The method, boiled down: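 Read-out: growth inhibition vs vehicle controls. Cells: mutant yeast strain deficient in DNA damage repair.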
Test [4] is described as follows: NCI Yeast Anticancer Drug Screen. Data for the cln2 rad14 strain (AID 165).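 Further: 0% = growth equal to vehicle treated cultures.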 The conditions noted are these: S. cerevisiae cln2 rad14 strain, at 50.0 µM, active compounds read high. In outline: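 Test compounds were added to cln2 rad14 yeast cultures; inhibition of growth was then determined by comparison with vehicle treatment.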
A short description of test [5]: NCI Yeast Anticancer Drug Screen. Data for the bub3 strain (AID 167). The conditions noted are these: S. cerevisiae bub3 mutant strain, at 50.0 µM, active compounds read high. In outline: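 Mutant yeast screening strain plus compound; vehicle-treated cultures serve as the 0% inhibition reference.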
A short description of test [6]: NCI Yeast Anticancer Drug Screen. Data for the mlh1 rad18 strain (AID 175). The conditions noted are these: S. cerevisiae mlh1 rad18 strain growth inhibition; at 50.0 µM; active compounds read high. In outline: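 Inhibition values reflect reduced growth of mutant yeast versus vehicle-treated controls following compound exposure; the mutations affect DNA damage repair.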

As to `CN1C(=O)C2(Cc3cn(C45CC67SSC(CO)(C(=O)N6C4Nc4ccccc45)N(C)C7=O)c4ccccc34)SSC1(CO)C(=O)N2C` (stereo not given), the growth inhibition is 90.2% (active) in test [1]; 90.3% (active) in test [2]; 90.3% (active) in test [3]; 89.2% (active) in test [4]; 90.8% (active) in test [5]; 89.8% (active) in test [6].
As to `O=C(NC1CC1)c1c(O)[nH]c(=S)[nH]c1=O`, the growth inhibition in test [1] is -3%; in test [2], -8.2%; in test [3] it was -12.8%; in test [4] it was 16.6%; in test [5], -6.15%; in test [6], -17.1%.
For the compound `CN1CCC2CC(=O)NC1(C)C2(C)C` (stereo not given), the growth inhibition in test [1] is 13.2%; in test [2], 2.05%; in test [3], 17.9%; in test [4], 4.5%; in test [5] it was -2.2%; in test [6], 11.9%.
`Cc1ccc(NC(=O)C(Cl)(Cl)Cl)cc1Cl`: the growth inhibition in test [1] was 1.8%; in test [2], 20.6%; in test [3], 16.4%; in test [4], -5.2%; in test [5], 25.2%; in test [6], 14.8%.
With `CSCC(NP1(=O)SC(NN=C2CCCCC2)=NC1(C)C)C(=O)O` (stereo not given), the growth inhibition was 12.2% in test [1]; 3.95% in test [2]; 2% in test [3]; -5.5% in test [4]; -0.15% in test [5]; 18.6% in test [6].
In the case of `CC1C/C(=C\N=[N+]=[N-])C(=O)O1` (stereo not given), the growth inhibition in test [1] was -11.4%; in test [2], 14.7%; in test [3], 6%; in test [4], -4.9%; in test [5], 12.4%; in test [6] it was -0.05%.
In the case of `CCCCN(CCCC)CCc1ccccc1`, the growth inhibition in test [1] is 19.6%; in test [2] it was 1.8%; in test [3] it was 8.45%; in test [4], 17.8%; in test [5], 30.4%; in test [6], 17%.
For `CCOS(=O)(=O)OCC`, the growth inhibition in test [1] was 1.2%; in test [2], -12.1%; in test [3], 4.25%; in test [4], -0.45%; in test [5], -10.8%; in test [6], 14.2%.
In the case of `O.O.O=Cc1ccccc1O.O=Cc1ccccc1O.[Co]`, the growth inhibition in test [1] was 98.2% (active); in test [2], 92.2% (active); in test [3], 97.8% (active); in test [4] it was 79.1% (active); in test [5], 92.5% (active); in test [6], 98.3% (active).
As to `CC[N+]1(CC)CC[N+](CC)(CC)CC1`, the growth inhibition in test [1] is 22.9%; in test [2] it was -49%; in test [3], 25.8%; in test [4] it was -9.05%; in test [5], -0.9%; in test [6], 16.4%.
`CCC(c1ccc(OC)cc1)C(N)c1ccc(OC)cc1` (stereo not given): the growth inhibition is -14.3% in test [1]; 1.05% in test [2]; -11.9% in test [3]; -10.5% in test [4]; -4.35% in test [5]; -0.3% in test [6].
With `C/C=C/CC1(CCC(C)C)C(=O)NC(=O)NC1=O`, the growth inhibition is 24.4% and 26.9% in test [1]; 8.05% and -0.65% in test [2]; 9.9% and 4.75% in test [3]; -19.1% and -4.55% in test [4]; -5.4% and -2.35% in test [5]; 10.3% and 17.4% in test [6].
For `CN(C)/N=C(\CCN1CCCC1)CC(c1ccccc1)c1c(O)c2ccccc2oc1=O` (stereo not given), the growth inhibition in test [1] was 55%; in test [2] it was 35.6%; in test [3], 63.1%; in test [4], 48%; in test [5], 49.9%; in test [6], 50.3%.
In the case of `CCOC(=O)C1C2(C)NC(=O)C1(Cc1ccccc1)c1ccc(O)cc1O2` (stereo not given), the growth inhibition in test [1] was 4.05%; in test [2], 3.1%; in test [3], -13.1%; in test [4], 0.05%; in test [5] it was 2.5%; in test [6], -1.05%.
As for `COc1ccc(C(N)Cc2cc(OC)c(OC)c(OC)c2)cc1` (stereo not given), the growth inhibition in test [1] is -14.9%; in test [2] it was 6.1%; in test [3], 2.9%; in test [4] it was -10.5%; in test [5], 7.8%; in test [6], -8.6%.
Take `COc1ccc(C(N)Cc2ccccc2)cc1` (stereo not given): the growth inhibition in test [1] is 10.8%; in test [2] it was 3.15%; in test [3], 10.8%; in test [4], 9.85%; in test [5] it was 3.5%; in test [6], -2.35%.
For `O=[N+]([O-])c1ccc(NC(c2ccccc2)P(=O)(Oc2ccccc2)Oc2ccccc2)cc1` (stereo not given), the growth inhibition in test [1] was -1.75%; in test [2], -6.4%; in test [3], -43.1%; in test [4], -6%; in test [5], -2.05%; in test [6] it was 3.65%.
For `O=C1CCP(c2ccccc2)(c2ccccc2)(c2ccccc2)O1`, the growth inhibition in test [1] is 34.9%; in test [2], 11.8%; in test [3] it was 23.1%; in test [4], 25.7%; in test [5], 14.3%; in test [6], 7%.
Turning to `O=C(O)CCC(=O)O.[Ni]`, the growth inhibition in test [1] was -29.1%; in test [2] it was -17.1%; in test [3], -27%; in test [4], -36.5%; in test [5] it was -31.2%; in test [6], -18.3%.
Consider `Nc1cc(S(=O)(=O)F)ccc1Cl`, for which the growth inhibition is 26.3% in test [1]; 6.1% in test [2]; 20.1% in test [3]; 35.5% in test [4]; 22.9% in test [5]; 23.6% in test [6].
